Shown are actives, neighbours in structure and some others; about 3.5% of the full set was active somewhere.
TEAD-YAP block: TEAD-YAP interaction inhibition; HEK-TIYL cells, TEAD-Gal4/YAP UAS-luciferase luminescence; inhibition, % at 9.12 µM; 640,000 compounds, 1.4% hits; AID 1259422; in the data active = inhibition above about 32%;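 note: 0% = median of test compound wells and 100% = reference inhibitor wells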
MITF primary: inhibitors of human MITF; AID 1259374; 650,000 compounds, 0.91% hits; O75030; inhibition, % at 2.6 µM; AlphaScreen MITF homodimerization, bead proximity signal; in the data active = inhibition above about 50%;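 note: 0% = vehicle wells with protein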
Target sequence (O75030 whole entry, looked up): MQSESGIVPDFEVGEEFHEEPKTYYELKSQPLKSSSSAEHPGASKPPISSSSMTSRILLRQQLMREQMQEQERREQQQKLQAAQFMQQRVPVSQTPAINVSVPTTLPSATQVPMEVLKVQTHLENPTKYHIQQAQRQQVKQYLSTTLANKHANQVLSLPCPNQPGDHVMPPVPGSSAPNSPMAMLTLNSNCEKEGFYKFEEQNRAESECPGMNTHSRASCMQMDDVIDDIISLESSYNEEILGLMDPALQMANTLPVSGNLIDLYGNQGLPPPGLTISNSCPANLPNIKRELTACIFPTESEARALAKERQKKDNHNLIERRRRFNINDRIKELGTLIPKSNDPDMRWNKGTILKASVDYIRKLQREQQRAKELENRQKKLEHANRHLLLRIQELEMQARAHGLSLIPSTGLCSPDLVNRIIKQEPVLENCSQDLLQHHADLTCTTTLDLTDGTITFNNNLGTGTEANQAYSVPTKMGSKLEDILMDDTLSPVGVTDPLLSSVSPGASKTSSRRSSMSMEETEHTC
FBW7 act: human FBW7 E3 ligase activation, primary screen; Q969H0; 650,000 compounds, 0.13% hits; normalized activity (activation), % at 26.1 µM; AID 1259310; AlphaScreen FBW7–phospho-cyclin E peptide binding, activator screen; in the data active = normalized activity above about 1.9%;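 note: purified mutant Fbw7 with reduced substrate affinity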
GPR151 ag: human GPR151 activation; PathHunter beta-arrestin GPR151 cells, luminescence; activation, % at 11.2 µM; 650,000 compounds, 1% hits; AID 1508602; in the data active = activation above about 4.9%;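 note: 0% = median of compound wells and 100% = cells with positive control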
GPR151 conf act: human GPR151 activation, confirmation screen; GPR151 PathHunter beta-arrestin cells, luminescence, 90 min; % of EA-reagent control over plate median; activation, % at 11.2 µM; AID 1508609; 6,700 tested, under 10 active; shares compounds with GPR151 ag;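 active = mean percent activation across replicates above the confirmation screen cutoff of 4.91%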
GPR119 counter: GPR119 activation, counter-screen for GPR151 activators; shares compounds with GPR151 ag; GPR119 PathHunter beta-arrestin cells, luminescence, 90 min; 0 = compound-well median, 100 = enzyme-acceptor control; activation, % at 11.2 µM; 6,700 compounds, 0.3% hits; AID 1508611;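 active = mean percent activation in the counterscreen above 29.09%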;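 note: counterscreen on off-target GPR119 to flag nonselective hits from the GPR151 activator screen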
Active calls of the source: *; nt = no result shown.

SMILES | TEAD-YAP block | MITF primary | FBW7 act | GPR151 ag | GPR151 conf act | GPR119 counter
CC1=C(c2ccc(C)cc2)S(=O)(=O)N=C1Nc1ccc(C)cc1 | -75.6 | -7.1 | 0.0 | 0.3 | nt | nt
CCOCCCNC(=O)c1ccc(OC(C)=O)cc1 | -2.5 | 12.6 | 0.0 | 6.8* | 0.2 | -15.8
CC(C)(C)NC(=O)COc1ccccc1C(=O)NCCOc1ccccc1 | -23.9 | 5.9 | 0.1 | -0.4 | nt | nt
N#Cc1c(N)nc2c(c1-c1ccsc1)CCCC2 | -1.4 | -10.7 | 0.0 | 5.0* | 0.5 | -1.5
O=C1N(C2Cc3ccccc3C2)C[C@@H]2C[C@@H](c3cccc(-n4cccn4)c3)N3CCC[C@@]123 | 1.4 | -5.5 | 0.1 | 6.3* | 1.3 | 0.8
COc1c(Cl)cc(C(=O)Nc2cccc(C(=O)O)c2)cc1Cl | -26.0 | 6.2 | 0.1 | 5.7* | 0.6 | 16.6
O=C(Nc1cccc(F)c1)N1CCC(NC(=O)C23CC4CC(CC(C4)C2)C3)CC1 | 5.5 | 7.8 | -0.1 | -0.5 | nt | nt
CSCCC(NC(=O)/C(=C\c1ccc(F)cc1)NC(=O)c1ccco1)C(=O)O (stereo unspecified) | 1.9 | 14.1 | 0.0 | 1.0 | nt | nt
Cc1oc(C)c(S(=O)(=O)NC(C)C)c1C(=O)NCc1ccco1 | 1.8 | -2.0 | -0.1 | 7.1* | 1.7 | 1.2
O=C(c1ccccc1Cl)N1N=C(c2cccnc2)CC1c1ccccc1O (stereo unspecified) | 15.3 | 9.1 | -0.1 | 6.7* | -0.8 | 6.0
CCOC(=O)c1cc(S(=O)(=O)Nc2ccc(F)cc2)cn1C | 11.7 | 14.0 | 0.1 | 0.6 | nt | nt
O=[N+]([O-])c1ccc(Cc2noc(COc3ccc4ccccc4c3)n2)cc1 | 1.4 | 7.6 | -0.2 | 0.3 | nt | nt
COCCNC(=O)C(=O)NCc1ccco1 | 1.0 | 4.0 | -0.1 | -1.5 | nt | nt
CCc1nc(-c2ccccc2)nc(C)c1C | -0.5 | -3.9 | -0.1 | 0.6 | nt | nt
Cc1cccc(-n2ncc3c(N4CCN(c5ccccc5Cl)CC4)ncnc32)c1 | 3.5 | -6.6 | -0.1 | 0.7 | nt | nt
Cc1nc2c(c(=O)[nH]1)CN(C(=O)C1(c3cccc(F)c3)CCCC1)CC2 | 2.8 | -0.2 | 0.1 | 6.5* | -0.1 | 5.3
COCCNC(=O)c1cc2c(=O)n3cccc(C)c3nc2n1C | 7.3 | 9.3 | 0.0 | 1.1 | nt | nt
Cc1ccc2c(c1)-c1c(cnn1CC(=O)N(C)c1ccccc1C)CO2 | 12.6 | 1.5 | -0.1 | 7.1* | -0.3 | -4.3
NC(=S)N/N=C/c1ccc(-c2ccccc2[N+](=O)[O-])o1 | -8.5 | 21.0 | 0.5 | 0.5 | nt | nt
COc1ccccc1NC(=O)CSc1nnc(CCNC(=O)c2ccc(C)cc2)n1C | -0.9 | 11.9 | 0.0 | 6.1* | 0.9 | 3.6
C/C(=N/NS(=O)(=O)c1ccc(C)cc1)c1c(O)c2ccccc2oc1=O | 9.2 | 9.4 | 0.1 | 5.4* | -1.5 | -11.0
Cc1ccc(OCC(=O)Nc2ncc(S(=O)(=O)c3ccc([N+](=O)[O-])cc3)s2)c(C(C)(C)C)c1 | 10.5 | 14.4 | -0.1 | 0.6 | nt | nt
COc1cc(C2C(C#N)=C(N)Oc3n[nH]c(-c4cccc([N+](=O)[O-])c4)c32)cc(OC)c1O (stereo unspecified) | 10.5 | 0.7 | 0.0 | 6.0* | -0.6 | 8.1
CCCOC(=O)CN1C(=O)c2ccc(Br)cc2C1=O | -2.8 | -1.4 | 0.1 | 8.7* | 0.5 | 13.6
CC1(C)CC(=O)C(C=NCc2cccc(F)c2)=C(O)C1 | 5.2 | 6.2 | 0.0 | 1.2 | nt | nt
SMILES | TEAD-YAP block | MITF primary | FBW7 act | GPR151 ag | GPR151 conf act | GPR119 counter
CCC1C(=O)NCCN1Cc1ccc2c(c1)CN(Cc1cccc(C)n1)CCO2 (stereo unspecified) | -0.2 | 6.8 | 0.1 | 5.4* | -0.8 | -11.3
CC(C)OCCCNC(=O)c1ccc2c(c1)NC(=O)C(N1CCCCC1)S2 (stereo unspecified) | 9.3 | 5.9 | -0.2 | -0.1 | nt | nt
CCC(C)Nc1c(-c2ccc(C)cc2)c(=O)c1=O (stereo unspecified) | 23.6 | 13.0 | 0.1 | -1.9 | nt | nt
COc1ccc(OC)c(C2NC(C(=O)O)C3C(=O)N(c4ccccc4)C(=O)C23)c1 (stereo unspecified) | -8.7 | -7.1 | -0.3 | 5.2* | -0.2 | 6.6
COc1ccc(C(=O)Oc2ccc(C#N)cc2)cc1 | 1.2 | 4.6 | 1.2 | 6.7* | -1.0 | -1.1
CNC(=O)CN1c2ccccc2C(C)(C)C12C=Cc1c(ccc3ccccc13)O2 (stereo unspecified) | 2.1 | -2.7 | 0.0 | 1.5 | nt | nt
O=C(NCc1ccco1)C1CN(C(=O)c2ccc(F)c(F)c2)C1 | 1.7 | -1.4 | -0.2 | 1.3 | nt | nt
CCN1CCN(C(=O)c2ccc(OC)c([N+](=O)[O-])c2)CC1 | -5.2 | -10.7 | -0.1 | 7.4* | -1.2 | -6.1
COc1ccc(C(=O)n2cnc3cc(C)c(C)cc32)cc1 | -4.5 | -17.2 | -0.4 | -1.6 | nt | nt
COc1ccc(Cl)cc1N1C(=O)C2CC(C)=C(C)CC2C1=O (stereo unspecified) | 14.9 | -5.3 | -0.1 | 6.8* | -0.4 | -5.8
Cc1cccc(C(=O)Nc2ccc(N3CCN(C(=O)C(C)C)CC3)cc2)c1 | -4.7 | -10.3 | 0.0 | 0.4 | nt | nt
Cc1nnc(SCC(=O)Nc2ccc(C)c([N+](=O)[O-])c2)s1 | 9.4 | 18.4 | 0.0 | 7.3* | -1.4 | -5.6
Cc1c(C(=O)Nc2ccc(NC(=O)c3ccco3)c(Cl)c2)cccc1[N+](=O)[O-] | 5.8 | 13.6 | 0.3 | 7.3* | 0.9 | 12.8
Ic1ccc(Nc2nc3nonc3nc2N2CCCCC2)cc1 | 3.8 | 11.7 | -0.2 | 0.8 | nt | nt
Cc1nonc1N=NN(Cc1ccc([N+](=O)[O-])cc1)c1nonc1C | 8.4 | 9.4 | -0.1 | 7.4* | 0.4 | -4.6
COc1ccc2c(c1)CC(c1nc3c(F)cc(-c4ccnc(N)n4)cc3[nH]1)CO2 (stereo unspecified) | 8.5 | -14.2 | -0.2 | 0.9 | nt | nt
CCN(CC)CCn1c(N)c(C(=O)Nc2ccccc2C)sc1=S | 2.0 | 2.8 | -0.1 | 6.0* | 0.6 | 10.4
COCc1cc(CN2CCN3C(=O)[C@H](Cc4ccccc4)NC(=O)[C@H]3C2)ccc1OC | 6.7 | 4.1 | -0.2 | 5.7* | 0.1 | 5.0
COc1ccc(Nc2nc(N3CCN(c4ccccc4OC)CC3)nc3[nH]ncc23)cc1 | 1.8 | -3.0 | -0.2 | 1.9 | nt | nt
CCN(CC)C(=O)C1CCCN(c2ncnc3c2cnn3-c2ccc(C)cc2C)C1 (stereo unspecified) | -2.6 | 0.9 | 0.1 | 2.3 | nt | nt
CC(C)(C)c1ccc(C(=O)Nc2ccc(S(=O)(=O)Nc3nccs3)cc2)cc1 | -5.9 | -4.7 | -0.1 | 0.7 | nt | nt
COc1ccc(-n2nc(C(=O)NCC(=O)NCCCN3CCC(C)CC3)c3ccccc3c2=O)cc1 | 7.5 | -7.1 | 0.2 | 2.6 | nt | nt
COc1cc(C=O)ccc1Oc1nc2ccccc2n2cnnc12 | 1.0 | 9.2 | 0.0 | 5.8* | 0.9 | 14.6
CC1CCN(c2nc3c(c(=O)[nH]2)CCN(Cc2cccc4nccnc24)C3)CC1 | 5.1 | -6.3 | -0.2 | 7.4* | 1.0 | 5.7
NC(=O)C(=O)NCc1ccc(Cl)cc1 | -0.8 | 1.8 | 0.8 | 5.9* | -0.5 | -2.0
COc1cc(C(=O)Nc2cc(C(F)(F)F)ccc2Cl)c(Br)c(OC)c1OC | -0.5 | -5.6 | 0.0 | 0.0 | nt | nt
